NTR1 ag = NTR1 (human) agonism. NTR1-U2OS beta-arrestin-GFP spot imaging, agonist mode. activation, % at 20 µM. 330,000 tested, 0.17% active. P30989;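 active means activation at or above 40% of the spot to cytoplasm intensity ratio, with at least 20 cells analyzed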;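 further: 0% = DMSO without peptide and 100% = 100 nM NTR1 peptide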
Target sequence (P30989 whole entry, looked up): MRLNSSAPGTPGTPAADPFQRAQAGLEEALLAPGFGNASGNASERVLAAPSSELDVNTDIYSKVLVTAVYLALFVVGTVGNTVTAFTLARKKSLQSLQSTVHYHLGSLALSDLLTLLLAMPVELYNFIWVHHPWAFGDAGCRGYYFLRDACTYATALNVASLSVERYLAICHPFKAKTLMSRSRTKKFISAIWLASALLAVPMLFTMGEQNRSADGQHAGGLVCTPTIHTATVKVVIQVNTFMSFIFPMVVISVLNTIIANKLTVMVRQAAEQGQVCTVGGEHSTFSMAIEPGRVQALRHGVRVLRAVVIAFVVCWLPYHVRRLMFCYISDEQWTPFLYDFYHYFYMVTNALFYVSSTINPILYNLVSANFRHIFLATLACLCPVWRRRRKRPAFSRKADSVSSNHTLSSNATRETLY
ALR H2O2 inh = inhibitors of human sulfhydryl oxidase ALR. inhibition, % (no concentration beside the values). purified ALR, DTT oxidation, H2O2 HRP-luminol luminescence. AID 485317. P55789. 290,000 tested, 3.8% active;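 active means mean replicate inhibition above about 79%, with every replicate also reaching it, limit read from the data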
Target sequence (P55789 whole entry, looked up): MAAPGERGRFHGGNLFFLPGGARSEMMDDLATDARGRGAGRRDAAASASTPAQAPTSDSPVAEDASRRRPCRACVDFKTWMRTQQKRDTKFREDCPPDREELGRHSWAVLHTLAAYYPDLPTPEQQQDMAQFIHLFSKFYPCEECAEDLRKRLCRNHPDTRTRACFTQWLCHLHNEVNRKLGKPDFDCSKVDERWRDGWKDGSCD
H9c2 protect = protects H9c2 cardiomyocytes from peroxide injury | H2O2 injury protection, ATPLite, 2 h | protection from H2O2 cell death, % at 20 µM | 360,000 tested, 0.63% active;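 active means compounds giving at least 50% protection of heart cells from peroxide-induced death in the single-dose screen, raw or plate-pattern-corrected value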;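 further: 0% = DMSO wells with peroxide and 100% = DMSO wells without peroxide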
SUMO HTRF inh = SUMOylation inhibition. AID 2006. P63279. 290,000 tested, 0.36% active. HTRF SUMOylation assay, SAE1/SAE2 + UBC9, in vitro. inhibition, % at 35 µM; in the data active means inhibition above about 50%, passing the limit was not always enough
Active calls of the source: *; . = no result given; ! = not confirmed by another sample. Hits are enriched below; roughly 3.9% of the tested compounds scored in any of these assays.

SMILES	NTR1 ag	ALR H2O2 inh	H9c2 protect	SUMO HTRF inh
Cc1oc2c(c(C)cc3oc(=O)c(CC(=O)NCCC(=O)O)c(C)c32)c1C	4.0	7.0	2.1	40.1
CCc1c(C#N)c(=O)[nH]c(=O)n1-c1ccccc1	-0.6	-14.5	-2.7	.
Cc1[nH]c2ccccc2c1C(=O)CSc1nccc(=O)[nH]1	0.4	-9.0	-7.1	11.1
Cc1ccc(-c2[nH]c3cc(C(N)=O)ccc3c(=O)c2O)cc1	-2.7	-3.9	62.6*	35.0
Cc1cccc(C(=O)NNS(=O)(=O)c2ccc(F)cc2)c1O	-0.2	13.0	3.1	4.4
O=C(CN(C(=O)Cn1nnc(-c2ccccc2F)n1)c1cnc2ccccc2c1)NCC1CCCO1 (stereo not given)	1.8	-2.7	-1.9	15.0
COc1ccc(Cl)c2c1[nH]c1nc(SCc3ccccn3)nnc12	3.0	-10.7	64.1*	-8.0
COc1ccc(-c2nc(CS(=O)CC(=O)NC3CCCC3)c(C)o2)cc1 (stereo not given)	-1.0	98.3*	0.5	13.1
CCc1noc(C)c1C(=O)Nc1nc2c(C)cccc2s1	3.1	.	-4.2	.
O=C(Nc1ccccc1N1CCCC1)c1ccccc1F	0.2	98.4*	-0.1	-10.0
Cc1ccc(NC(=O)CSc2nc(O)cc(=O)n2-c2ccc(C)cc2)cc1	0.7	99.7*	0.4	.
CCCCc1nnc(NC(=O)CSc2nc(O)c(-c3ccccc3)c(=O)[nH]2)s1	-0.5	58.6	2.1	-7.1
COc1cc(/C=C2/C(=O)NN(c3ccc(C)c(Cl)c3)C2=O)cc([N+](=O)[O-])c1O	-1.0	98.9*	-2.6	-10.2
CCc1ccc2c(CN3CCC(C(=O)OC)CC3)cc(=O)oc2c1	1.7	.	-4.4	18.6
CNC(=S)N(CCc1c(C)[nH]c2ccc(F)cc12)Cc1cccnc1	2.1	96.7*	3.0	-1.0
O=C(N/N=C/c1cc(Br)ccc1O)c1ccccc1Cl	5.9	0.3	56.3*	-17.2
O=C(c1ccc([N+](=O)[O-])cc1)N1CCC(n2nnc3cc(F)ccc32)CC1	0.4	-2.5	-8.1	3.4
Brc1cccc(CN2CCCCCC2)c1	1.7	3.1	1.4	9.0
COc1ccc(CCNC(=O)COc2ccc(S(=O)(=O)NCC(C)C)cc2Cl)cc1OC	0.9	-2.6	7.7	5.8
Cc1cc(C(=O)N/N=C/c2ccccn2)n[nH]1	0.9	.	1.5	9.1
Cc1ccc(NC2CCCN(C(=O)c3cc4ncccn4n3)C2)cc1C (stereo not given)	-0.5	82.8*	5.4	-14.6
COc1ccc(C=CC(=O)c2ccc([N+](=O)[O-])cc2)cc1	.	.	3.3	.
COc1ccccc1CC(=O)Nc1ccccc1O	2.4	89.4*	-0.9	18.3
O=C(Cn1c(=O)oc2cc(S(=O)(=O)N3CCCCC3)ccc21)N1CCc2ccccc21	5.5	.	-7.1	14.8
Nc1nc2nc[nH]c2c(=O)[nH]1	0.5	-19.3	1.4	.
SMILES	NTR1 ag	ALR H2O2 inh	H9c2 protect	SUMO HTRF inh
O=C(CSc1nnc(CNC(=O)c2ccccc2)o1)Nc1ccc2c(c1)OCCO2	-0.2	98.4*	-0.7	8.7
O=C(NCc1ccco1)C1CCN(S(=O)(=O)c2cccc3cccnc23)CC1	3.6	7.6	-1.4	10.7
CCOc1ccc(N(CC(=O)NCC2CCCO2)S(=O)(=O)c2ccc(SC)cc2)cc1 (stereo not given)	-1.3	-6.8	-1.3	0.3
COc1ccc(NC(=O)CC(=O)Nc2ccc(OC)cc2OC)c(OC)c1	-0.2	-26.2	1.6	-10.4
O=C(CSc1ncc(-c2ccccc2)[nH]1)Nc1ccccc1	0.3	98.8*	-5.2	11.6
COc1ccc(-c2cn3c4c(sc3n2)CCCC4)cc1	4.3	96.2*	-21.5	7.2
O=c1cc(CN2CCc3ccccc32)c2ccc(O)cc2o1	4.0	99.4*	27.4	32.7
NNC(=O)c1ccc2[nH]c3c(c2c1)CCCC3	3.1	.	3.2	1.7
CN(C)c1ccc(/C=C(/NC(=O)c2ccccc2)C(=O)NCCN2CCOCC2)cc1	-1.7	99.3*	9.8	-9.9
CN1c2ccccc2C(O)=C(C(=S)Nc2ccc(F)c(Cl)c2)S1(=O)=O	1.7	96.5*	-27.7	7.8
CCc1ccc(NC(=S)NC2CCN(Cc3ccccc3)CC2)cc1	-1.3	96.3*	-8.8	-21.0
COc1ccc(NC2CS(=O)(=O)CC2NCc2ccco2)cc1 (stereo not given)	0.7	98.7*	-2.3	4.5
O=C(Nc1ccc(-c2nc3ccccc3[nH]2)cc1)c1cccc(N2C(=O)CCC2=O)c1	2.4	.	1.5	64.8*
CCn1c(=O)c(=O)[nH]c2cc(C(=O)NC3CC3)ccc21	-1.2	-5.4	-2.4	-1.8
CC(C)CN1C(=O)c2ccc(C(=O)Nc3c[nH]c(=O)[nH]c3=O)cc2C1=O	0.4	11.7	0.7	8.9
CCNc1nc(NCC)n2c(SCC(=O)Nc3ccc(OC)c(OC)c3)nnc2n1	-0.1	5.8	0.8	.
Cc1ccc2cn[nH]c2c1N	-0.2	85.2*	0.3	10.8
O=C(NCc1cccs1)C1CCN(c2ccc(S(=O)(=O)N3CCOCC3)cc2Cl)CC1	2.4	-2.9	-8.0	23.4
Clc1cccc(CSc2nnc(-c3cccnc3)n2Cc2ccco2)c1	2.2	3.2	5.6	6.7
Cc1cc(C)nc(NC(=O)c2ccc(COc3ccccc3Cl)cc2)c1	0.6	97.4*	-0.7	-12.6
CCOC(=O)CSC(=S)NC(=O)c1ccc(OC)cc1	-0.5	100.1*	8.2	-10.6
COCCNC(=O)CS(=O)Cc1nc(-c2ccccc2C)oc1C (stereo not given)	1.2	98.4*	4.8	-16.0
ClCC1NCC(c2ccccc2Cl)c2c1[nH]c1ccccc21 (stereo not given)	-0.1	97.9*	-3.2	-7.4
CNc1ncc(C(=O)C(C)(C)C)s1	-0.1	0.0	3.4	14.8
O=C(CSc1ccc(-c2ccco2)nn1)c1cccc([N+](=O)[O-])c1	3.2	51.2	0.3	73.2*
Cc1ccc(C(=O)Nc2cccc(C(F)(F)F)c2)cc1NC(=O)c1csc(-c2ccncc2)n1	0.2	4.4	54.8*!	-7.5
CC1Cc2ccccc2N1C(=O)CN1CCc2ccccc2C1 (stereo not given)	-1.4	-2.5	42.9	-13.5
CCOC(=O)c1c(NC(=O)COC(=O)Cc2n[nH]c(=O)c3ccccc23)sc(C(=O)NC)c1C	6.1	-1.6	106.0*	.
CCc1nc2ccc(C(=O)Nc3cc(-c4ccccc4)ccc3OC)cn2c1N(C)Cc1ccc(OC)cc1	.	.	13.5	.
COc1ccc(-c2nc(N)ncc2-c2ccccc2)c(O)c1	2.3	1.8	-5.8	-9.2
